“And” between values parts separate entries of the source, which are not always exact repeats. Equal values may be shown once. Records with an inconclusive call do not appear. Some compounds were tested as several samples or in several runs, with calls that do not always agree. The source made the active and inactive calls. How the source made its calls: active means hit-call score of the fitted dose curve at least 0.9, where 1 is the maximum; inconclusive means response in the unintended direction; inactive means score below 0.9.

Test [1] deals with human Mitogen- and Stress-activated Protein Kinase-1 (Msk1), RPS6KA5 (gene 9252) (UniProt O75582). Nature of the test: NVS_ENZ_hMsk1: NovaScreen (NVS) Enzymatic Assay for human Mitogen- and Stress-activated Protein Kinase-1 (Msk1) (AID 2283187). The method, then:
NVS_ENZ_hMsk1 is a biochemical, single-readout assay that uses extracted gene-proteins in a cell-free assay. Measurements were taken 1 hour after chemical dosing in a 384-well plate.NVS_ENZ_hMsk1 is one of one assay component(s) measured or calculated from the NVS_ENZ_hMsk1 assay. It is designed to make measurements of enzyme activity, a form of enzyme reporter, as detected with fluorescence intensity signals by Fluorescence and electrophoretic mobility shift technology.Data from the assay component NVS_ENZ_hMsk1 was analyzed into 1 assay endpoint. This assay endpoint, NVS_ENZ_hMsk1, was analyzed in the positive analysis fitting direction relative to DMSO as the negative control and baseline of activity. Using a type of enzyme reporter, loss-of-signal activity can be used to understand changes in the enzymatic activity as they relate to the gene RPS6KA5. Furthermore, this assay endpoint can be referred to as a primary readout, because this assay has produced multiple assay endpoints where this one serves a enzymatic activity function. To generalize the intended target to other relatable targets, this assay endpoint is annotated to the kinase intended target family, where the subfamily is serine/threonine kinase. […]

In test [2] the target is cAMP-dependent protein kinase catalytic subunit alpha (Homo sapiens) (UniProt P17612). Put plainly: NVS_ENZ_hPKA: NovaScreen (NVS) Enzymatic Assay for human Protein Kinase A (PKA) (AID 2283192). The method in brief:
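Cell-free kinase activity read by fluorescence after mobility-shift separation of substrate and product, 1 h post-dosing. Single-concentration duplicate screen (25 uM) preceded singleton concentration series (top 50 uM); loss of signal versus DMSO.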

Test [3] has as its target human Phosphodiesterase 10 (PDE10), PDE10A (gene 10846) (UniProt Q9Y233). Nature of the test: NVS_ENZ_hPDE10: NovaScreen (NVS) Enzymatic Assay for human Phosphodiesterase 10 (PDE10) (AID 2283195). The gist of the method: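 Biochemical single-readout PDE10A assay, cell-free, extracted protein. Compounds first screened at 25 uM in duplicate, hits then titrated to 50 uM max. Activity measured after 1 h; loss-of-signal fitted against DMSO negative control.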

Test [4] has as its target PPP2CA (gene 5515) (UniProt P67775). Nature of the test: NVS_ENZ_hPPP2CA: NovaScreen (NVS) Enzymatic Assay for human Protein Phosphatase 2 Aatalytic subunit Alpha (PPP2CA) (AID 2283199). The gist of the method: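 Cell-free phosphatase activity: fluorescent substrate turnover by recombinant human enzyme, resolved by mobility shift at 1.33 h. Compounds passing the 25 uM duplicate primary screen were rerun in singleton series with a 50 uM top concentration.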

The target in test [5] is human Phosphoinositide 3-kinase alpha (PI3Ka), PIK3CA (gene 5290) (UniProt P42336). Put plainly: NVS_ENZ_hPI3Ka: NovaScreen (NVS) Enzymatic Assay for human Phosphoinositide 3-kinase alpha (PI3Ka) (AID 2283196). The gist of the method: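 Duplicate single-point screen (25 uM), then singleton dose-response (max 50 uM) for compounds meeting the threshold. Cell-free kinase reaction, 1 h; fluorescent mobility-shift readout.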
Sequence of human Phosphoinositide 3-kinase alpha (PI3Ka), PIK3CA (gene 5290) (P42336 whole entry, looked up): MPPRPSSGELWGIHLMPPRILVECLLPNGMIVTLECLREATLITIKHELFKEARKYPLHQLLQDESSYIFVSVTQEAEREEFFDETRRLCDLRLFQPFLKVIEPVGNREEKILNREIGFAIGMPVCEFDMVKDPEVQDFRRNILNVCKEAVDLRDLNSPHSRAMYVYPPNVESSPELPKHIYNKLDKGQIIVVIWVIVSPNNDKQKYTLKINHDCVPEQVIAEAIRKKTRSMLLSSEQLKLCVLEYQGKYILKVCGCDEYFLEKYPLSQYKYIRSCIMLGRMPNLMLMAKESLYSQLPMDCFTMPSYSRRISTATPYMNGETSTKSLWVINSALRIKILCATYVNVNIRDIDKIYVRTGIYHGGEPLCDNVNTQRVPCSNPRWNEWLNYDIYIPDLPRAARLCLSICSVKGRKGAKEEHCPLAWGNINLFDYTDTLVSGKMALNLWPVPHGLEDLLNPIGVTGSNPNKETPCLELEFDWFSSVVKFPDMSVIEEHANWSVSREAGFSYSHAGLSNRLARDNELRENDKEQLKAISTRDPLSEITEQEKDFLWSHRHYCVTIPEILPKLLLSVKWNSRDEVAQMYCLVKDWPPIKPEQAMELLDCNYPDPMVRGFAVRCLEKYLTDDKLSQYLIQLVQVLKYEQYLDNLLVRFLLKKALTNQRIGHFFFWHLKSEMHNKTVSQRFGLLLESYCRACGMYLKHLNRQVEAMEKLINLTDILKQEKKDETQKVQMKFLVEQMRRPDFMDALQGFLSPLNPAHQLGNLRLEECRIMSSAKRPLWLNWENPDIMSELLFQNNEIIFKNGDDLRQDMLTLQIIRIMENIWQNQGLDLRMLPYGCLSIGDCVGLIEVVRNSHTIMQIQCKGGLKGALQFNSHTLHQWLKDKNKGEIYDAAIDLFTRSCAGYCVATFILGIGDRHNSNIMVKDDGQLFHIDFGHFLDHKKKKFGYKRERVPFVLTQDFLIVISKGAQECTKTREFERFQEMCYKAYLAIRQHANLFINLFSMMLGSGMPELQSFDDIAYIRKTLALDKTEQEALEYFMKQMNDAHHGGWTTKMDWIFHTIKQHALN

The target in test [6] is human Phosphodiesterase 5 (PDE5), PDE5A (gene 8654) (UniProt O76074). Nature of the test: NVS_ENZ_hPDE5: NovaScreen (NVS) Enzymatic Assay for human Phosphodiesterase 5 (PDE5) (AID 2283194). The method in brief:
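Screening began in duplicate at 25 uM, with actives taken into concentration-response. Enzyme activity of recombinant PDE5 toward its substrate was measured at 1 h by fluorescence mobility-shift detection, relative to DMSO controls.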

For test [7], the target named is human Phosphodiesterase 4A1 (PDE4A1), PDE4A (gene 5141) (UniProt P27815). Put plainly: NVS_ENZ_hPDE4A1: NovaScreen (NVS) Enzymatic Assay for human Phosphodiesterase 4A1 (PDE4A1) (AID 2283191). The gist of the method: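 Fluorescent substrate turnover by recombinant PDE4A1 read after 1 h by mobility-shift separation. Primary duplicate screen at 25 uM; hits retested in concentration series with a 50 uM maximum, relative to DMSO.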
Sequence of human Phosphodiesterase 4A1 (PDE4A1), PDE4A (gene 5141) (P27815 whole entry, looked up): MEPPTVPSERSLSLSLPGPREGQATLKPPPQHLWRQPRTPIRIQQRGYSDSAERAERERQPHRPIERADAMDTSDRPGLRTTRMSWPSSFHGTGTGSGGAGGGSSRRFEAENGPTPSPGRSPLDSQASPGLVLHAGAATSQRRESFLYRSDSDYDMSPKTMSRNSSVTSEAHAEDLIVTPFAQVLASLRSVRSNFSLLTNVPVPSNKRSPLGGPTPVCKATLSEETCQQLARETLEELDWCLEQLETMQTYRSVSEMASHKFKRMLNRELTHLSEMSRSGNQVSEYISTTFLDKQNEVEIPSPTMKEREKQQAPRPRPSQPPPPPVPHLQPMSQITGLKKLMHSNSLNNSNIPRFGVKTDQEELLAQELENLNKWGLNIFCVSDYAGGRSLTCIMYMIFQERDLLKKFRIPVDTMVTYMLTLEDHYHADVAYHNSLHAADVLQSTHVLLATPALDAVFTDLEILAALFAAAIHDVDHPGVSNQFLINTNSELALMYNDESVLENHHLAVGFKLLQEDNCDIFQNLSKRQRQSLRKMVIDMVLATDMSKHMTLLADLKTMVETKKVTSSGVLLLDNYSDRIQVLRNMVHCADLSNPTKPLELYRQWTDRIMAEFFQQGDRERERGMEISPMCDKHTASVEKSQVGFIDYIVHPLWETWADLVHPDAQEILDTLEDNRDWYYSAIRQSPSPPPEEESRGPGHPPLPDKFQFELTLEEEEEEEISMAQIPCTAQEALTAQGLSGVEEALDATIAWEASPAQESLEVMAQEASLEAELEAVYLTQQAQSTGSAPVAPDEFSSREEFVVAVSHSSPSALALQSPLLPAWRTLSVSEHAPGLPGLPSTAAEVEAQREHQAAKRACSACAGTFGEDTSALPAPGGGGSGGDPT

The target in test [8] is human NIMA (Never In Mitosis Gene A)-Related Kinase 2 (NEK2), NEK2 (gene 4751) (UniProt P51955). Nature of the test: NVS_ENZ_hNEK2: NovaScreen (NVS) Enzymatic Assay for human NIMA (Never In Mitosis Gene A)-Related Kinase 2 (NEK2) (AID 2283188). The gist of the method: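 Compounds were first screened in duplicate at 25 uM, with actives followed up in concentration series. Recombinant NEK2 activity, cell-free, was read 1 h after dosing by fluorescence intensity after mobility-shift separation. Signal loss was scored against DMSO.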

Test [9] deals with human p21 Activated Kinase 4 (PAK4), PAK4 (gene 10298) (UniProt O96013). Nature of the test: NVS_ENZ_hPAK4: NovaScreen (NVS) Enzymatic Assay for human p21 Activated Kinase 4 (PAK4) (AID 2283189). The method in brief:
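Extracted PAK4 enzyme activity read by fluorescence with mobility-shift separation 1 h after chemical addition. Duplicate single-concentration screen at 25 uM, DMSO as negative control.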

The target in test [10] is human Matrix Metalloproteinase-9 (MMP9), MMP9 (gene 4318) (UniProt P14780). Put plainly: NVS_ENZ_hMMP9: NovaScreen (NVS) Enzymatic Assay for human Matrix Metalloproteinase-9 (MMP9) (AID 2283190).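 Further: cell-free recombinant MMP9 protease activity read by fluorescent substrate signal; active means inhibition seen as loss of fluorescence signal versus DMSO.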 The method in brief: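 Screening concentration 25 uM, duplicate wells, then dose series for confirmation. Cell-free enzymatic reaction measured by fluorescence intensity 1 h post-dosing; decreased signal versus DMSO taken as activity.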
Sequence of human Matrix Metalloproteinase-9 (MMP9), MMP9 (gene 4318) (P14780 whole entry, looked up): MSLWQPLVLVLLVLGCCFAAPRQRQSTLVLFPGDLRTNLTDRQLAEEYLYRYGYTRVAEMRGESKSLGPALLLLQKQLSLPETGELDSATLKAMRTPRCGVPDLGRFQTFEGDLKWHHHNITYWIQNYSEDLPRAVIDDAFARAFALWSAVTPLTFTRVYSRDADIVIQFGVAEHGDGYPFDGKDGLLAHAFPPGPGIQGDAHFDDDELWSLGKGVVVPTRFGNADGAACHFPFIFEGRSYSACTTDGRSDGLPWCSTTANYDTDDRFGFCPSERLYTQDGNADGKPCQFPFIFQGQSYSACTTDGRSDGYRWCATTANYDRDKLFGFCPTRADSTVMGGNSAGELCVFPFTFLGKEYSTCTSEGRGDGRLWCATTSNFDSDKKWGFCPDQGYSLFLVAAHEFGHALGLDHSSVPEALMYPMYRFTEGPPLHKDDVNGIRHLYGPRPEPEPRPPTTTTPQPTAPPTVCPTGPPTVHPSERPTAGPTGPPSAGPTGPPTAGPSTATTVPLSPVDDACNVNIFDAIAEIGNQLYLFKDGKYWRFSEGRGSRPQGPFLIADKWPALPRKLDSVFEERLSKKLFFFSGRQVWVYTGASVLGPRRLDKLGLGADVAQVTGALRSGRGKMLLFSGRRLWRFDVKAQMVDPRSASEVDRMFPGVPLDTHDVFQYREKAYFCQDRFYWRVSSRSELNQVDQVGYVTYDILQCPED

Sequence of PPP2CA (gene 5515) (P67775 whole entry, looked up): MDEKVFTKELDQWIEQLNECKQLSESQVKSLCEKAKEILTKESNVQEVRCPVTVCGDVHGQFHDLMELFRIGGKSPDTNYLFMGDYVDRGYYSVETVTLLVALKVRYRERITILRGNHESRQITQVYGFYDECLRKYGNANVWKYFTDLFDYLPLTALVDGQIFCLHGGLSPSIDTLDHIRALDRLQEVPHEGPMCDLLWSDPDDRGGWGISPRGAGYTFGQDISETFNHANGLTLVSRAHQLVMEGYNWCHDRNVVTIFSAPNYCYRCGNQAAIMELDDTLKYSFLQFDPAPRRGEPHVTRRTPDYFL
Sequence of human Phosphodiesterase 10 (PDE10), PDE10A (gene 10846) (Q9Y233 whole entry, looked up): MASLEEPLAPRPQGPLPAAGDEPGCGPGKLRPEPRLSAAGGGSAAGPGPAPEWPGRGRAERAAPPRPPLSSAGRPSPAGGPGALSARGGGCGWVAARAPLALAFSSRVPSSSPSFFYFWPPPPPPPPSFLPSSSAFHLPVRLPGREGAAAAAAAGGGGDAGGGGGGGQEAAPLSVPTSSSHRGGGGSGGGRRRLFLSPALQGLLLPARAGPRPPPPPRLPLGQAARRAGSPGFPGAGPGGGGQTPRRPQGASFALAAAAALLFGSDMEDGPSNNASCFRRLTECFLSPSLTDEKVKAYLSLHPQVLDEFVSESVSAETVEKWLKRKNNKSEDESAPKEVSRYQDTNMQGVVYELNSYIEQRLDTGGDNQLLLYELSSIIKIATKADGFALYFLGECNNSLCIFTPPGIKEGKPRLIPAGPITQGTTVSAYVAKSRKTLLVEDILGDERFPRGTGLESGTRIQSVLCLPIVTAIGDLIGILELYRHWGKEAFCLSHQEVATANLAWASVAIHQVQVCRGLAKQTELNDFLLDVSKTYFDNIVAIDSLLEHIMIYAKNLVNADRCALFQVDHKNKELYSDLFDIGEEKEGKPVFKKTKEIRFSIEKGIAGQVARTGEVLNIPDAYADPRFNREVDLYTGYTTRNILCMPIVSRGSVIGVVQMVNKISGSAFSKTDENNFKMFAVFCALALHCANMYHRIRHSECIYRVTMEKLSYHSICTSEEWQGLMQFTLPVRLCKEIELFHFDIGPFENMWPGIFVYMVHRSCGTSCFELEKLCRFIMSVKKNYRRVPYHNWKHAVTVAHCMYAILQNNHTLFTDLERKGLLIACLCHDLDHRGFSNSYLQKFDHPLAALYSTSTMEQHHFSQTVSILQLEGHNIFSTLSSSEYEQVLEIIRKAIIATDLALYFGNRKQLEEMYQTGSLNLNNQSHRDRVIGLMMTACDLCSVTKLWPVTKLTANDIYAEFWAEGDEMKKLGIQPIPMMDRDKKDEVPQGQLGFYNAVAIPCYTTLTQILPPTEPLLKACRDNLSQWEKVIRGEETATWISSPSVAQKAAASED
Sequence of human Mitogen- and Stress-activated Protein Kinase-1 (Msk1), RPS6KA5 (gene 9252) (O75582 whole entry, looked up): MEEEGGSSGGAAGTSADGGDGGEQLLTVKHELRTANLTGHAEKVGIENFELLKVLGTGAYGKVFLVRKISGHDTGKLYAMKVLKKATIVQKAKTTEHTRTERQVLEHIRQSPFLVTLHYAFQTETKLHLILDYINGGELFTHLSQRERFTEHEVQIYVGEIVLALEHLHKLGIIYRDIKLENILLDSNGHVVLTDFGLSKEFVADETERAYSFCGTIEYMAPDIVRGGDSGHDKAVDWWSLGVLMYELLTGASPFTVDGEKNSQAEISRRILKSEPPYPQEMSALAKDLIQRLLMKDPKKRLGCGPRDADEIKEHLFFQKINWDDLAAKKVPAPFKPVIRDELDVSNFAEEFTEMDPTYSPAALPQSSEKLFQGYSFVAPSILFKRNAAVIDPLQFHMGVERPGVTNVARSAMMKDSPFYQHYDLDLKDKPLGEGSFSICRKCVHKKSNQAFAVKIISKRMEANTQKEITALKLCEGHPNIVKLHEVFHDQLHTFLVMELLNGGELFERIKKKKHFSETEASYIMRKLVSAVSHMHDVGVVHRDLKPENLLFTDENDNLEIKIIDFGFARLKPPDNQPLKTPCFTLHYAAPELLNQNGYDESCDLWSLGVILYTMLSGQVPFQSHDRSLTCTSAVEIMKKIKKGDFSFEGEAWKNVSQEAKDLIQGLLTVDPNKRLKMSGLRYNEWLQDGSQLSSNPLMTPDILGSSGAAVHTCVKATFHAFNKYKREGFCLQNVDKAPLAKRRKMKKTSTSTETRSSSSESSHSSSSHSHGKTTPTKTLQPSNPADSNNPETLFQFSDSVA

With `CNC(=S)S`, the outcome in [1] and in test [2] was inactive.

As for `COc1cnc(OC)n2nc(NS(=O)(=O)c3c(OCC(F)F)cccc3C(F)(F)F)nc12`, the molecule was classed as inactive in [3] and in test [4]. For the molecule `CC1=C(C(=O)Nc2ccccc2)SCCO1`, in test [5], the call was inactive.

Regarding `Cc1ccc(-c2c(Cl)nc(C#N)n2S(=O)(=O)N(C)C)cc1`, the AC50 in [6] is 11.7 µM (active). As for `CCNc1nc(Cl)nc(NCC)n1`, the half-maximal activity concentration (AC50) in [7] was 8.46 µM (active). As for `O=C(Nc1ccccc1)Nc1ccnc(Cl)c1`, in [6], the AC50 is 10 µM (active). For `CN(C)C(=S)SSC(=S)N(C)C`, in [5], the call was inactive. Turning to `CCCN(CCC)c1c([N+](=O)[O-])cc(S(N)(=O)=O)cc1[N+](=O)[O-]`, the molecule was called inactive in [1], in test [8], in [9], in test [7], in test [6] and in test [3]. Further, the outcome in test [5] and in [4] was inactive. Consider `COC(=O)c1ccccc1C(=O)OC`, for which the result in test [5] was inactive. `CO/C=C(/C(=O)OC)c1ccccc1Oc1cc(Oc2ccccc2C#N)ncn1`: the AC50 in test [7] is 14 µM (active). Besides, the call in test [7] and in test [5] was inactive. In the case of `CCNc1nc(Cl)nc(NC(C)C)n1`, the AC50 in [7] was 1.22 µM (active); in [6] it was 4.96 µM (active) and 8.17 µM (active). For `CON(C)C(=O)Nc1ccc(Cl)c(Cl)c1`, the AC50 in [7] is 3.85 µM (active); in [6], 7.19 µM (active) and 9.03 µM (active). Turning to `CCCCNC(=O)n1c(NC(=O)OC)nc2ccccc21`, the result in test [10] and in test [6] was inactive. `C=CCC1=C(C)C(OC(=O)C2C(C=C(C)C)C2(C)C)CC1=O` (centres undefined): in test [10], the concentration at half-maximal activity (AC50) was 793 nM (active). Consider `COc1nc(NC(C)C)nc(NC(C)C)n1`, for which the AC50 in test [7] was 13.4 µM (active). With `CCOP(=S)(OCC)SCn1c(=O)oc2cc(Cl)ccc21`, the concentration at half-maximal activity (AC50) in test [7] was 9.57 µM (active). The result in [6] was inactive. For `COc1ccc(C(c2ccc(OC)cc2)C(Cl)(Cl)Cl)cc1`, the molecule was classed as inactive in test [10]. As to `CC1COC(Cn2cncn2)(c2ccc(Oc3ccc(Cl)cc3)cc2Cl)O1` (centres undefined), the outcome in test [10] and in test [6] was inactive. For the molecule `N#Cc1nn(-c2c(Cl)cc(C(F)(F)F)cc2Cl)c(N)c1S(=O)C(F)(F)F` (centres undefined), the result in test [2] and in [5] was inactive.

For `CCOC(=O)CC(SP(=S)(OC)OC)C(=O)OCC` (centres undefined), the molecule was called inactive in test [10], in [7] and in test [4]. Turning to `COc1nc(C)nc(NC(=O)NS(=O)(=O)c2ccccc2CCC(F)(F)F)n1`, the AC50 in [6] is 25 µM (active). In addition, the molecule was classed as inactive in test [5]. As to `CS/C(C)=N/OC(=O)N(C)SN(C)C(=O)O/N=C(\C)SC`, the molecule was classed as inactive in test [5]. Regarding `COc1nc(C)nc(NC(=O)NS(=O)(=O)c2ccccc2Cl)n1`, the outcome in [2] and in [4] was inactive.

As a reminder, the AC50 is the midpoint of the concentration-response curve, whichever way the signal moves.
